# Measurements from PubChem BioAssay AID538 (PCMD, 2006).
# Screen size: about 62,000 compounds; about 100 (0.16%) were called active.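 How the source made its calls: active means inhibition above 20% in each of the two 10-compound mixture wells holding the compound; inactive means the rest.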 What follows is part of a selection rich in actives, with near analogues and random picks from the rest.
# Molecular target: Complement C1s subcomponent (Homo sapiens) (UniProt P09871)
# Test: complement C1s protease inhibitors, primary screen, biochemical, 10-compound mixtures (AID 538);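 further: 0% = enzyme wells lacking compound mixture and 100% = no-enzyme blank wells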
# Conditions: purified C1s, fluorogenic AMC substrate, pooled mixtures; screened at 5 µM (by protocol)
# Complement C1s subcomponent (Homo sapiens), sequence (P09871 16-437 limits assumed): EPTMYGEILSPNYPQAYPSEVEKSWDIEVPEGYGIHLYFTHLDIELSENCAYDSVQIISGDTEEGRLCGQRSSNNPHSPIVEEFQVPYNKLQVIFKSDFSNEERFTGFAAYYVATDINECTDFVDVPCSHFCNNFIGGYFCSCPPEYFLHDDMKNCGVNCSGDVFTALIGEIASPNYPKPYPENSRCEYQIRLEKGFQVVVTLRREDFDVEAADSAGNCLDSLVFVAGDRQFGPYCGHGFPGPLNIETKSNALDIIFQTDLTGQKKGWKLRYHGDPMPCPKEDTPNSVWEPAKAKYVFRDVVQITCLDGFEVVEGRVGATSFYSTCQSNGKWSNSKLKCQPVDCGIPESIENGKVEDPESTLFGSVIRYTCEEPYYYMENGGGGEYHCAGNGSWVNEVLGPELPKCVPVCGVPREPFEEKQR
# Complement C1s subcomponent (Homo sapiens), sequence (P09871 438-688 limits assumed): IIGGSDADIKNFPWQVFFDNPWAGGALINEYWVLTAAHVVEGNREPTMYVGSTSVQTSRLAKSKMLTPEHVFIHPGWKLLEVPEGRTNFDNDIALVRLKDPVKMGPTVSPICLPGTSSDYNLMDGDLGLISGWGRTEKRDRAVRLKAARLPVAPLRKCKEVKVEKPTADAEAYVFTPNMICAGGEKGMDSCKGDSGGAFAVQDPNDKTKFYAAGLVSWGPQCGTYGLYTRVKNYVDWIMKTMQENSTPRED
row,SMILES,mean inhibition % of two 10-compound mixtures (stronger effect = higher value)
1,O=C(C1=C(O)C(=O)N(Cc2ccccc2)C1c1cccnc1)c1ccco1 (stereo unspecified),3.85% (inactive)
2,COc1ccc(-c2nnc(SCC(=O)NC3CCCCC3)o2)cc1OC,-3.36% (inactive)
3,N#Cc1ccccc1-n1c(N)c(C(=O)N2CCCC2)sc1=S,-0.195% (inactive)
4,O=C(OC1CCOC1=O)c1ccc(-c2nc3ccccc3s2)s1 (stereo unspecified),3.37% (inactive)
5,COc1cccc(-c2nnc(NC(=O)c3ccc(S(=O)(=O)N(CC(C)C)CC(C)C)cc3)o2)c1,14% (inactive)
6,COc1ccc(C)cc1-n1nnnc1SCC(=O)c1cc(C)n(Cc2ccco2)c1C,11.7% (inactive)
7,COc1cccc(C(=O)Nc2c3c(nn2-c2cccc(C)c2C)CS(=O)(=O)C3)c1OC,-0.81% (inactive)
8,Cc1ccnc(N2C(=O)c3ccccc3C2Nc2ccc3c(c2)OCCO3)c1 (stereo unspecified),-33.6% (inactive)
9,c1cc(-c2nn[nH]n2)ccc1CN1CCCCC1,14.2% (inactive)
10,CCOC(=O)C1Cn2c(nc3c(c2=O)C(C)(CC)Cc2ccccc2-3)S1 (stereo unspecified),-5.78% (inactive)
11,CCOC(=O)COc1ccc(Cl)cc1C1NC(=O)NC(C)=C1C(C)=O (stereo unspecified),-13% (inactive)
12,CCCC(=O)Nc1ccc(C(=O)NCCCn2ccnc2)cc1,14.7% (inactive)
13,CS(=O)(=O)N(C(=O)NC(=O)NC1CCS(=O)(=O)C1)C1CCCCC1 (stereo unspecified),-74.3% (inactive)
14,OC(COc1cccc2ccccc12)CN1CCN(c2ccccn2)CC1 (stereo unspecified),-2.25% (inactive)
15,O=C(NCC12CC3CC(C1)CC(CNC(=O)N1CCCC1)(C3)C2)N1CCCC1,13.6% (inactive)
16,O=c1[nH]nc(CSCc2ccccc2Cl)[nH]1,-7.92% (inactive)
17,COc1c(Br)cc2c(C)c(C(=O)N3CCOCC3)oc2c1Br,2.58% (inactive)
18,COC(=O)c1ccccc1NC(=O)CSc1ccccn1,-21.1% (inactive)
19,CCCN(CCC)C(=O)C1c2ccccc2Oc2ccccc21,-0.445% (inactive)
20,CCOc1ccccc1C1CC(c2ccccc2)Nc2nc(N)nn21 (stereo unspecified),-0.62% (inactive)
21,CSc1cccc(NC(=O)C2CCCN2S(=O)(=O)c2ccc3c(c2)CCC(=O)N3)c1 (stereo unspecified),-3.33% (inactive)
22,CC1(C)CC(=O)C(C=NCCC2=CCCCC2)=C(O)C1,-0.72% (inactive)
23,COc1ccc(S(=O)(=O)Nc2ccc(S(=O)(=O)N3CCCCC3)cc2)cc1OC,-2.79% (inactive)
24,Cc1c(C(=O)Nc2ccccc2Cl)oc2ccc(S(=O)(=O)N3CCC4(CC3)OCCO4)cc12,-4.62% (inactive)

row,SMILES,mean inhibition % of two 10-compound mixtures (stronger effect = higher value)
1,CC(C)C(NC(=O)c1cccc(S(=O)(=O)N2CCOCC2)c1)C(=O)NCCc1ccccn1 (stereo unspecified),-12.8% (inactive)
2,CN(C)CCCNc1c2c(c(C#N)c3nc4ccccc4n13)CCC2,11.8% (inactive)
3,C#CC(C)(C)NC(=O)CSc1nc2c(c(=O)n(C)c(=O)n2C)n1CCCC,1.95% (inactive)
4,CCn1ncc(C2=NOC(C(=O)Nc3ccccc3C(=O)OC)C2)c1C (stereo unspecified),1.96% (inactive)
5,CCOc1ccc2nc(SC(CC)C(=O)Nc3cc(C)on3)sc2c1 (stereo unspecified),2.46% (inactive)
6,Cc1ccccc1C(=O)NCCN=C1NS(=O)(=O)c2ccccc21,-24.8% (inactive)
7,CCCOC(=O)C1=C(C)NC2=C(C(=O)C(C(=O)OC)C(C)C2)C1c1ccc(N(C)C)cc1 (stereo unspecified),-5.72% (inactive)
8,Cc1ccc(C(=O)N2CCCCCC2)cc1Br,48.4% (inactive)
9,CCOC(=O)CCC(=O)OCC(=O)NC(C)C1CC2CCC1C2 (stereo unspecified),-1.13% (inactive)
10,CCC(=O)Nc1cccc(NC(=O)CSc2nnnn2C2CCCC2)c1,2.81% (inactive)
11,O=C1c2ccccc2C(O)N1Cc1ccccc1 (stereo unspecified),-43.8% (inactive)
12,Cc1ccc(C)c(N2CCN(C(=O)CCc3nc4ccccc4[nH]3)CC2)c1,1.21% (inactive)
13,CCOC(=O)C(CCOc1cccc(CC)c1)C(=O)OCC,-10.1% (inactive)
14,CCCCc1cc(=O)oc2cc(C)cc(OCc3nn[nH]n3)c12,-6.89% (inactive)
15,Cc1ccc(-c2nc(COC(=O)c3c(C)noc3C)cs2)cc1,3.81% (inactive)
16,C=CCn1c(CC(=O)Nc2cccc(OC)c2)nnc1SCC(=O)NC1CCCCC1,-2.35% (inactive)
17,CCNC(=O)N1CCNC(=O)C1CC(=O)Nc1ccc(C(=O)OCC)cc1 (stereo unspecified),-35.7% (inactive)
18,O=C(CCS(=O)(=O)c1cccc2nonc12)NCCc1ccccc1Cl,-46.5% (inactive)
19,CC(=O)c1c(C)[nH]c(C(=O)NCCCN2CCCC2)c1C,13.1% (inactive)
20,O=C(CCc1ccccc1)Nc1ccc(NC(=O)C2CC2)nc1,3.19% (inactive)
21,O=C1CC(c2ccccc2)CC(O)=C1C=NCCN1CCOCC1 (stereo unspecified),17.3% (inactive)
22,CC(NC(=O)c1cc(-c2ccccc2)on1)c1ccccc1 (stereo unspecified),-25.3% (inactive)
23,N#Cc1cccc(CSc2nnc(CCCO)n2-c2ccccc2)c1,-5.26% (inactive)
24,C=C(C)COc1ccc(-c2n[nH]c(C)c2-c2ccccc2OC)c(O)c1,15.7% (inactive)

row,SMILES,mean inhibition % of two 10-compound mixtures (stronger effect = higher value)
1,COc1cc2c(cc1OC)C(c1ccncc1)CC(=O)N2 (stereo unspecified),-11.7% (inactive)
2,O=C(O)c1cc(S(=O)(=O)N2CCCCCC2)c(Cl)cc1Cl,-41% (inactive)
3,CCCCc1nc2ccccc2c(=O)n1NC(=O)c1c(O)c2cccc3c2n(c1=O)CC3,4.25% (inactive)
4,CCCC(C(=O)N1CCOCC1)N1C(=O)C2C3C=CC(C3)C2C1=O (stereo unspecified),-8.34% (inactive)
5,Cc1c(NC(=O)Nc2ccccc2Cl)sc(=S)n1C,-6.43% (inactive)
6,CCOC(=O)CN(C(=O)CN1CCOCC1)c1ccc(Br)cc1,1.94% (inactive)
7,CCN(c1ccccc1)S(=O)(=O)c1cccc(C(=O)O)c1,-13.8% (inactive)
8,Cc1nnc(C)n1/N=C/c1ccc(C(C)C)cc1,5.96% (inactive)
9,CC(C)c1cc(C(=O)O)on1,-17.9% (inactive)
10,O=S(=O)(CCc1nc2ccccc2o1)c1ccc(Cl)cc1,1.62% (inactive)
11,CCc1cc(Br)ccc1NC(=O)C1CCCO1 (stereo unspecified),4.52% (inactive)
12,COc1ccc(S(=O)(=O)N(C)CC(=O)Nc2ccc3c(c2)OCCO3)cc1OC,3.88% (inactive)
13,CCCn1c(SCC(=O)c2ccc3c(c2)OCCO3)nnc1C(C)C,-7.42% (inactive)
14,CCCCCOC(=O)NCCOC(=O)Nc1ccc(C(=O)OCC)cc1,1.11% (inactive)
15,Cc1nc(C)c(C(=O)Nc2cccc(C)c2C)o1,22% (active)
16,COc1cc(C(O)c2nc3ccccc3n2C)cc(OC)c1OC (stereo unspecified),-4.52% (inactive)
17,O=C1CC(c2cccc(Br)c2)C2=C(CCCC2=O)N1 (stereo unspecified),17.2% (inactive)
18,CC1(C)CC(=O)C=C(NCc2ccncc2)C1,-4.76% (inactive)
19,O=C(NCCCN1CCOCC1)c1cc(-c2ccc(Cl)cc2)on1,4.71% (inactive)
20,COC(=O)c1ccc(S(=O)(=O)c2ccc(C(=O)OC)s2)s1,-14% (inactive)
21,CCOC(=O)C1C(=O)OC2(CCCC2)C1C(=O)OCC (stereo unspecified),0.585% (inactive)
22,COc1ccccc1NC1=NC2(CCCC2)N=C(N)N1,-18.3% (inactive)
23,Cc1ccccc1CSc1nnc(Cn2c(=O)sc3ccccc32)n1C,4.08% (inactive)
24,CCCc1cc(=O)n2[nH]c(SCc3ccccc3)nc2n1,-2.75% (inactive)

row,SMILES,mean inhibition % of two 10-compound mixtures (stronger effect = higher value)
1,O=C1CCCC(O)=C1C=NCCc1ccccc1,50.4% (active)
2,CCCCCC(=O)Nc1ccc2oc(-c3ccncc3)nc2c1,-5.25% (inactive)
3,COC(=O)c1nc(NC(=O)c2ccc(Cl)cc2)n[nH]1,12.2% (inactive)
4,COc1ccccc1-c1cc(C(=O)NCCCn2ccnc2)no1,9.65% (inactive)
5,O=C(CSc1nc2cc3c(cc2c(=O)n1CCC1=CCCCC1)OCO3)NCc1ccco1,2.65% (inactive)
6,COCCCNC(=O)COc1cc(C)c(Cl)c(C)c1,-0.425% (inactive)
7,CCCC1C(c2ccccc2)C(C#N)(C#N)C2(C#N)CC1(N)NC2=O (stereo unspecified),13.4% (inactive)
8,CCCn1c(=O)c2ccccc2n2c(SCC(=O)/C(C#N)=C(\C)N)nnc12,-0.9% (inactive)
9,CN1CCN(C(=O)c2ccc(NS(=O)(=O)c3ccccc3)cc2)CC1,9.96% (inactive)
10,COc1ccc(-n2c(SCC(=O)Nc3ccc4c(c3)OCO4)nnc2C(C)N2CCCCC2)cc1 (stereo unspecified),-12.3% (inactive)
11,Cc1cccc(OCC(O)Cn2c(=N)n(CCN3CCOCC3)c3ccccc32)c1 (stereo unspecified),3.52% (inactive)
12,COc1cccc(C2/C(=C(/O)c3ccc(F)cc3)C(=O)C(=O)N2CCN(C)C)c1 (stereo unspecified),2.55% (inactive)
13,COc1ccc(C(=O)Nc2c(N)nc(SCC(=O)N3CCC(C)CC3)[nH]c2=O)cc1OC,-31.6% (inactive)
14,Cc1cc(C)cc(NC(=O)N2CCC(NC(=O)c3ccc(F)cc3)CC2)c1,3.5% (inactive)
15,COc1cccc(N2C(=O)CC(N3CCN(S(=O)(=O)c4ccccc4)CC3)C2=O)c1 (stereo unspecified),-26.5% (inactive)
16,COc1ccc(NC(=O)CCNC(=O)Cn2ccc3ccccc3c2=O)c(OC)c1,13.2% (inactive)
17,Cn1c(SCC(=O)Nc2cccc(NC(=O)c3cccs3)c2)nnc1-c1ccncc1,-18.6% (inactive)
18,COC(=O)COc1ccc2oc(=O)cc(C)c2c1,10.3% (inactive)
19,CC1OC2C(OC1C)N(S(C)(=O)=O)CCN2S(C)(=O)=O (stereo unspecified),6.29% (inactive)
20,CCNc1nc(SCCOc2ccccc2)nc(N(C)C)n1,3.09% (inactive)
21,CC(=O)N1CCN(C(=O)c2cccc(S(=O)(=O)Nc3ccc(C)cc3)c2)CC1,66.7% (active)
22,Cc1ccc(OCC(=O)Nc2ccc(-c3nc4ncccc4o3)cc2)cc1,-66.2% (inactive)
23,CC(=O)N(Cc1cccs1)C1CCOC(C)(C)C1 (stereo unspecified),4.59% (inactive)
24,Cc1nc(Nc2ccc3c(c2)OCCO3)c2nnn(Cc3ccccc3Cl)c2n1,-7.66% (inactive)
